# Measured values published in publication PMC4336329 (PLoS ONE, 2015).
# Hit rate of the full screen: of about 310,000 compounds, about 14,000 (4.5%) showed an effect of 50% or more. Effects have a minus sign here. This is one part of a sample in which strong results are shown more often than they occur.
# Molecular target: human ether-à-go-go-related gene (hERG) potassium channel (human, UniProt Q12809)
# Assay: primary screen, population patch clamp on CHO cells stably expressing hERG; higher = less effect of the substance
# 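Note: peak tail current of the secondary pulse compared with the same well before compound.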
# Chain of human ether-à-go-go-related gene (hERG) potassium channel (Q12809 whole entry, looked up): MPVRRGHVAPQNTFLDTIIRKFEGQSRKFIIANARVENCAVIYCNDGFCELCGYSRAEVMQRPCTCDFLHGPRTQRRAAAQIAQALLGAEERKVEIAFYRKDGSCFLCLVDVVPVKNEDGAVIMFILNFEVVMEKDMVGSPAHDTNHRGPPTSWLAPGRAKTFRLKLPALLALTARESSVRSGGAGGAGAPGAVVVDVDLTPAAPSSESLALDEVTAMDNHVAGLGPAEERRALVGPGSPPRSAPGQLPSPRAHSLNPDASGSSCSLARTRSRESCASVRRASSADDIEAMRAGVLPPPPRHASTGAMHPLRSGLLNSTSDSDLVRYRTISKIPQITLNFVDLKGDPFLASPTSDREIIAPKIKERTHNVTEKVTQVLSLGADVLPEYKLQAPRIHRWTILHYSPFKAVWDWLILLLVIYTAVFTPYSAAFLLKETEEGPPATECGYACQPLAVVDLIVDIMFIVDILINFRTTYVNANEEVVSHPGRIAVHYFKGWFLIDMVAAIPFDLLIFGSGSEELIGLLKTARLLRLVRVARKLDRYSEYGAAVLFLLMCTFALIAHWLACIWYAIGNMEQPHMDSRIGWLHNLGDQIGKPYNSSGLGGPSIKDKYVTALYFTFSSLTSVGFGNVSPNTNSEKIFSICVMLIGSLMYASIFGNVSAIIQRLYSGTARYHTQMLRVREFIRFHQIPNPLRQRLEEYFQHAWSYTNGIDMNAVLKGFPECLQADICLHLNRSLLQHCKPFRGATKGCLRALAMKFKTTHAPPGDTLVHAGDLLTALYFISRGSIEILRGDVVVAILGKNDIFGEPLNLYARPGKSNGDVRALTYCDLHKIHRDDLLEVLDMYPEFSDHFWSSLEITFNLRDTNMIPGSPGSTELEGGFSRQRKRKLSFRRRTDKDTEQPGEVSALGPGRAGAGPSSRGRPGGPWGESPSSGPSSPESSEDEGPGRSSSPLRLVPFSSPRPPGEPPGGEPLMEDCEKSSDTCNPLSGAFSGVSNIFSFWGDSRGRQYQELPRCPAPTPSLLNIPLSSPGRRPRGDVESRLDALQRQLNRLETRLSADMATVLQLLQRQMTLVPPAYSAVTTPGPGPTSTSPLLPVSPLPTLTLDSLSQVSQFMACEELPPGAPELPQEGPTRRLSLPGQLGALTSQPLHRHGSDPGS
row,SMILES,"hERG current change (%, negative = inhibition) at 10uM"
1,O=C1CCN(CCc2ccccc2)CCN1[C@H](CSc1ccccc1)Cc1ccccc1,-77.1%
2,Cc1ccc(NC(=O)COC(=O)CCc2c[nH]c3ccccc23)cc1[N+](=O)[O-],10.4%
3,Cn1c(N)c(C(=O)COC(=O)C23CC4CC(CC(C4)C2)C3)c(=O)n(C)c1=O,-22.6%
4,COc1cccc(NC(=O)CCNS(=O)(=O)c2ccc3c(c2)CC(C)N3C(=O)C2CC2)c1 (centres unmarked),-5.18%
5,O=C(CCN1C(=O)/C(=C/c2ccccc2Cl)SC1=S)NNC(=O)c1ccccc1O,-6.37%
6,COc1cccc(N2CCN(CC(=O)Nc3ccc(SC(F)F)cc3)CC2)c1,-65.5%
7,CCCCN1C(Nc2ccccc2)=NC[C@@H]1CC(C)C,-34.5%
8,Cc1nnc(SCC(=O)NC2CCCc3c2cnn3-c2ccccc2F)o1 (centres unmarked),20.5%
9,O=C(NCCc1nccs1)C1CCC(=O)N(CCc2ccc(Cl)cc2)C1 (centres unmarked),-31.6%
10,CN(C)Cc1nc2ccccc2c(=O)n1Cc1nc(-c2cc3ccccc3o2)cs1,9.3%
11,COc1ccc(C)c2sc(N(CCCN(C)C)C(=O)c3ccc(S(=O)(=O)N4CCc5ccccc5C4)cc3)nc12.Cl,9.73%
12,O=C1CCc2cc(S(=O)(=O)NCc3ccccc3Cl)ccc2N1,-23.4%
13,C=CCSc1nnc(C)c(/C=C/Nc2ccc(Cl)cc2)n1,-9.44%
14,CCc1ccc(NC(=O)C2CCN(S(=O)(=O)c3ccc4[nH]c(=O)ccc4c3)CC2)cc1,3.6%
15,COc1ccc(-c2nc(CS(=O)CC(=O)NCc3ccccn3)c(C)o2)cc1 (centres unmarked),6.44%
16,CC(C)(C)NC(=O)NC(=O)CN1CCN(Cc2ccccc2)CC1,-1.77%
17,COc1ccc(Nc2nc(N3CCN(S(C)(=O)=O)CC3)nc3ccccc23)c(OC)c1,-22.7%
18,O=C(CSc1nc(=O)n2ccccc2n1)N1CCC(Cc2ccccc2)CC1,-58.1%
19,COc1ccccc1-c1ccc(SCC(=O)NC2CCCCC2)nn1,-72%
20,Cn1c(=O)[nH]c(=O)c2c1nc(Br)n2CCCSc1nc2ccccc2o1,-66.8%
21,CCOc1ccc(Nc2nc3c(c(=O)[nH]2)CCCC3)cc1,-3.98%
22,CC(=O)N1CN2CN(C(C)=O)CC(C(=O)c3ccccc3)(C2)C1,11%
23,CCCCn1c(N)c(N(CC(C)C)C(=O)c2cc(C)oc2C)c(=O)[nH]c1=O,8.94%
24,COc1ccc2c(c1)CC/C(=C/c1ccncc1)C2=O,-55.2%
25,Cc1c(C(=O)Nc2ccccc2)sc2nc(-c3ccccc3)cn12,-4.89%
26,C=CCNC(=O)c1onc(CSc2ccc(Cl)cc2)c1C(=O)O,15.2%
27,O=C(CN1CCCCCC1)N/N=C/c1cccc(Cl)c1,-37.5%

row,SMILES,"hERG current change (%, negative = inhibition) at 10uM"
1,OCC[C@@H]1C[C@H](O)[C@@H](O)[C@@]2(Cc3ccccc3CCO2)O1,10.6%
2,CC(C)CCNC(=O)C1CCN(S(=O)(=O)c2ccc(-n3cnnn3)cc2)CC1,-37.6%
3,Cl.O=C(c1cc2ccccc2o1)N1CCN(Cc2ccccc2)CC1,-32.6%
4,CCOC(=O)c1sc(C)c(C(=O)NC2CCCCC2)c1N,-4.79%
5,CC(C)CCN(CCC(C)C)CC(O)Cn1c2ccccc2c(=O)c2ccccc21 (centres unmarked),-22%
6,COc1ccccc1CN1CC(C(=O)N2CCCCO2)CCC1=O (centres unmarked),-65.7%
7,COCc1ccc(CN2CCCC(CO)(Cc3cccc(OC)c3)C2)o1 (centres unmarked),-26.2%
8,Cc1c(C(c2ccc(O)cc2)c2c(C)n(C)n(-c3ccccc3)c2=O)c(=O)n(-c2ccccc2)n1C,-7.93%
9,Cc1ccc2[nH]c3c(N4CCN(Cc5ccccc5)CC4)ncnc3c2c1,-72.3%
10,CC(C)Cn1c(N)c(C(=O)COC(=O)c2cc(F)cc(F)c2)c(=O)n(C)c1=O,-42.1%
11,CCN(CC)CCCN1C(=O)C(O)=C(C(=O)c2sc(C)nc2C)C1c1ccco1 (centres unmarked),-0.605%
12,CC1CCCC(C)N1CC(O)COCc1ccccc1.Cl (centres unmarked),5.08%
13,O=C(CCCCCN1C(=O)CCC1=O)Nc1ccc2c(c1)OCCO2,8.47%
14,Cc1cc(Br)cc(C)c1OCCCCN(C)C.O=C(O)C(=O)O,-54.4%
15,Cc1ccc(NC(=O)Cn2nc(C)c3ccccc3c2=O)c(C)c1,10.2%
16,COc1ccc(NC(=O)NCCN2CCN(c3cccc(Cl)c3)CC2)cc1,-31.6%
17,COc1ccc(CN2CCN(CC=C(C)C)C(CCO)C2)cc1Cn1cccn1 (centres unmarked),-31.2%
18,CN1CCN(c2nc(Nc3ccc(F)cc3)nc(Nc3ccc(F)cc3)n2)CC1,-60.5%
19,Cc1cc(NC(=O)CCN2CCN(C)CC2)ccc1Br.Cl,-7.85%
20,O=C(NCCCN1CCOCC1)C1Nc2ccc(OC(F)(F)F)cc2C2C=CCC12 (centres unmarked),-18.9%
21,CCN(CCCNC(=O)CC(C(=O)N1CCc2ccccc21)n1ccnc1)c1ccccc1 (centres unmarked),-45.6%
22,COC(=O)c1nc2n(n1)C(c1ccc([N+](=O)[O-])cc1)C(C(=O)Nc1ccc(Cl)cc1)=C(C)N2 (centres unmarked),13.5%
23,Cc1ccc(S(=O)(=O)N(C)C)cc1NC(=S)NCCc1ccccn1,24.2%
24,CCOC(=O)c1c(C)[nH]c(C(=O)CN2C(=O)NC3(CCCC3)C2=O)c1C,-1.87%
25,Cc1cc(=O)oc2c(C)c(OCC(=O)N(C)C)ccc12,9.8%
26,CCOC(=O)c1c(CN2CCOCC2)n(-c2ccccc2)c2cc(Br)c(O)cc12.Cl,-7.35%
